Assay results: PubChem BioAssay (NCI)
About 83,000 compounds went through this panel and 20% of them were active in at least one assay; those are over-represented in the sample as a whole.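 Interpretation: 100, growth as untreated; towards 0, rising growth inhibition; 0, no net growth; 0 to -100, cell death. Compounds scoring below 10 were considered active.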 The source made the active and inactive calls.

Key:
Assay in all cases: NCI-60 one-dose screen, 48 h (100 = growth as untreated, 0 = no growth, -100 = all killed)
Conditions in all cases: 10 µM unless noted
HT29 colon = system: HT29 colon
SNB-75 CNS = system: SNB-75 CNS
SNB-19 CNS = system: SNB-19 CNS
U251 CNS = system: U251 CNS
SK-MEL-5 melanoma = system: SK-MEL-5 melanoma
UACC-62 melanoma = system: UACC-62 melanoma
LOX IMVI melanoma = system: LOX IMVI melanoma
SK-MEL-28 melanoma = system: SK-MEL-28 melanoma
SK-MEL-2 melanoma = system: SK-MEL-2 melanoma
EKVX NSCLC = system: EKVX NSCLC
SN12C renal = system: SN12C renal
UO-31 renal = system: UO-31 renal
TK-10 renal = system: TK-10 renal
ACHN renal = system: ACHN renal
CAKI-1 renal = system: CAKI-1 renal
A498 renal = system: A498 renal
CCRF-CEM leukemia = system: CCRF-CEM leukemia
MOLT-4 leukemia = system: MOLT-4 leukemia
SR leukemia = system: SR leukemia

Measured: growth

O=C(Nc1ccc(Cl)cc1)c1cc2c(cc1O)[nH]c1ccccc12
inactive: SNB-75 CNS 38.3% | SNB-19 CNS 36.9% | U251 CNS 22.1% | UACC-62 melanoma 10.2% | LOX IMVI melanoma 30.4% | SK-MEL-28 melanoma 38.6% | SK-MEL-2 melanoma 22.3% | EKVX NSCLC 10.8% | SN12C renal 20.1% | UO-31 renal 39.9% | ACHN renal 22.2% | CAKI-1 renal 10.2% | A498 renal 29.8% | CCRF-CEM leukemia 18.1%
active: HT29 colon 1.2% | SK-MEL-5 melanoma 0.256% | TK-10 renal 4.83% | MOLT-4 leukemia -9.5% | SR leukemia 1.22%

[O-]/[N+](=C\C=C\c1ccccc1)c1ccccc1
inactive: HT29 colon 102% | SNB-75 CNS 91.8% | SNB-19 CNS 96.8% | U251 CNS 98.8% | SK-MEL-5 melanoma 102% | UACC-62 melanoma 93.8% | LOX IMVI melanoma 96.8% | SK-MEL-28 melanoma 110% | SK-MEL-2 melanoma 100% | EKVX NSCLC 100% | SN12C renal 106% | UO-31 renal 97.4% | TK-10 renal 144% | ACHN renal 108% | CAKI-1 renal 103% | A498 renal 96.9% | CCRF-CEM leukemia 88% | MOLT-4 leukemia 85.1% | SR leukemia 73%

COc1ccc2[nH]c(-c3ccccc3)cc2c1
active: SR leukemia -14.8%
inactive: HT29 colon 102% | SNB-75 CNS 88% | SNB-19 CNS 93.4% | U251 CNS 107% | SK-MEL-5 melanoma 97% | UACC-62 melanoma 84.7% | LOX IMVI melanoma 105% | SK-MEL-28 melanoma 110% | SK-MEL-2 melanoma 101% | EKVX NSCLC 94.5% | SN12C renal 97.1% | UO-31 renal 75.1% | TK-10 renal 156% | ACHN renal 101% | CAKI-1 renal 99.1% | A498 renal 89% | CCRF-CEM leukemia 88.5% | MOLT-4 leukemia 53.7%

COc1cc2c(c(OC)c1OC)CCc1cnoc1-2
inactive: HT29 colon 99.4% | SNB-75 CNS 71.7% | SNB-19 CNS 97% | U251 CNS 98.7% | SK-MEL-5 melanoma 100% | UACC-62 melanoma 98.9% | LOX IMVI melanoma 92.1% | SK-MEL-28 melanoma 123% | SK-MEL-2 melanoma 119% | EKVX NSCLC 112% | SN12C renal 106% | UO-31 renal 94.5% | TK-10 renal 111% | ACHN renal 95.1% | CAKI-1 renal 105% | A498 renal 100% | CCRF-CEM leukemia 111% | MOLT-4 leukemia 127% | SR leukemia 166%

N#Cc1ccc(NC(=O)Nc2ccc(Oc3ccc(NC(=O)Nc4ccc(C#N)cc4)cc3)cc2)cc1
inactive: HT29 colon 37.4% | SNB-75 CNS 70.1% | SNB-19 CNS 30.7% | U251 CNS 27.7% | SK-MEL-5 melanoma 31.2% | UACC-62 melanoma 11.2% | LOX IMVI melanoma 35.4% | SK-MEL-28 melanoma 51% | EKVX NSCLC 34.1% | SN12C renal 39% | TK-10 renal 37.9% | ACHN renal 23.1% | CAKI-1 renal 33% | A498 renal 41.1%
active: SK-MEL-2 melanoma -19.6% | UO-31 renal -25.7% | CCRF-CEM leukemia -13.7% | MOLT-4 leukemia -58% | SR leukemia 3.43%

O=C(Nc1cccc2ccccc12)c1cc2c(cc1Br)OCO2
inactive: HT29 colon 101% | SNB-75 CNS 57.4% | SNB-19 CNS 86.7% | U251 CNS 103% | SK-MEL-5 melanoma 99.2% | UACC-62 melanoma 85.5% | LOX IMVI melanoma 91% | SK-MEL-28 melanoma 119% | SK-MEL-2 melanoma 130% | EKVX NSCLC 92.9% | SN12C renal 107% | UO-31 renal 99.2% | TK-10 renal 172% | ACHN renal 94.2% | CAKI-1 renal 101% | A498 renal 126% | CCRF-CEM leukemia 94.7% | MOLT-4 leukemia 91.5% | SR leukemia 71.5%

C[n+]1c2ccccc2c(Nc2ccc(N3CCCCC3)cc2)c2[nH]c3ccccc3c21
active: HT29 colon -85% | SNB-75 CNS -94% | SNB-19 CNS -89.8% | U251 CNS -98% | SK-MEL-5 melanoma -98.3% | UACC-62 melanoma -97.8% | LOX IMVI melanoma -86.2% | SK-MEL-28 melanoma -98.9% | SK-MEL-2 melanoma -97.9% | EKVX NSCLC -56.1% | SN12C renal -82.7% | UO-31 renal -97.5% | TK-10 renal -79.4% | ACHN renal -96.2% | CAKI-1 renal -96.8% | A498 renal -88.3% | CCRF-CEM leukemia -49.3% | MOLT-4 leukemia -63.4% | SR leukemia -70.1%

COc1cc(/C=C/c2nnc(-c3cc(-c4ccccc4)n[nH]3)o2)cc(OC)c1OC
inactive: HT29 colon 96.8% | SNB-75 CNS 67.4% | SNB-19 CNS 102% | U251 CNS 108% | SK-MEL-5 melanoma 84.5% | UACC-62 melanoma 92.9% | LOX IMVI melanoma 95.4% | SK-MEL-28 melanoma 87.9% | SK-MEL-2 melanoma 89.7% | EKVX NSCLC 102% | SN12C renal 99.5% | UO-31 renal 80% | TK-10 renal 123% | ACHN renal 91.3% | CAKI-1 renal 89.4% | A498 renal 105% | CCRF-CEM leukemia 75.9% | MOLT-4 leukemia 69% | SR leukemia 86.4%

COc1ccc(-c2nc3sccn3c2-c2ccnc(S(C)(=O)=O)n2)cc1
inactive: HT29 colon 89% | SNB-75 CNS 61.1% | SNB-19 CNS 64.2% | U251 CNS 94.4% | SK-MEL-5 melanoma 98.9% | UACC-62 melanoma 77.1% | LOX IMVI melanoma 68.8% | SK-MEL-28 melanoma 43.7% | SK-MEL-2 melanoma 100% | EKVX NSCLC 79.7% | SN12C renal 93.4% | TK-10 renal 117% | ACHN renal 74.2% | A498 renal 120% | CCRF-CEM leukemia 77.8% | MOLT-4 leukemia 87.2% | SR leukemia 40.5%
active: UO-31 renal -82% | CAKI-1 renal -69%

NC(=O)N/N=C/c1ccc(Br)o1
inactive: HT29 colon 102% | SNB-75 CNS 105% | SNB-19 CNS 111% | U251 CNS 106% | SK-MEL-5 melanoma 101% | UACC-62 melanoma 104% | LOX IMVI melanoma 94.2% | SK-MEL-28 melanoma 105% | SK-MEL-2 melanoma 99.6% | EKVX NSCLC 101% | UO-31 renal 86.1% | TK-10 renal 101% | ACHN renal 106% | CAKI-1 renal 98.4% | A498 renal 97.5% | CCRF-CEM leukemia 108% | MOLT-4 leukemia 97.9% | SR leukemia 97.6%

ClC1=C(Cl)C(=C2C(Cl)=C(Cl)C(Cl)=C2Cl)C(Cl)=C1Cl
inactive: HT29 colon 96.2% | SNB-75 CNS 94.4% | SNB-19 CNS 105% | U251 CNS 103% | SK-MEL-5 melanoma 103% | UACC-62 melanoma 99.3% | LOX IMVI melanoma 97.9% | SK-MEL-28 melanoma 111% | SK-MEL-2 melanoma 95.8% | EKVX NSCLC 105% | SN12C renal 98.5% | UO-31 renal 81% | TK-10 renal 94.1% | A498 renal 88.2% | MOLT-4 leukemia 82.1% | SR leukemia 103%

CCc1ccc(CCN2C(=O)c3ccccc3C2=O)nc1
inactive: HT29 colon 109% | SNB-75 CNS 99% | SNB-19 CNS 91.7% | U251 CNS 103% | SK-MEL-5 melanoma 107% | UACC-62 melanoma 98.6% | LOX IMVI melanoma 101% | SK-MEL-28 melanoma 118% | EKVX NSCLC 91% | SN12C renal 103% | UO-31 renal 137% | TK-10 renal 126% | ACHN renal 105% | A498 renal 120% | CCRF-CEM leukemia 108% | MOLT-4 leukemia 109% | SR leukemia 104%

O=C1OCCCCCCCCCC#Cc2ccccc21
inactive: HT29 colon 70.8% | SNB-75 CNS 88.7% | SNB-19 CNS 98.6% | U251 CNS 115% | SK-MEL-5 melanoma 89% | UACC-62 melanoma 99.2% | LOX IMVI melanoma 140% | SK-MEL-28 melanoma 110% | SK-MEL-2 melanoma 109% | EKVX NSCLC 115% | SN12C renal 113% | TK-10 renal 122% | ACHN renal 145% | CAKI-1 renal 97.1% | MOLT-4 leukemia 85.7% | SR leukemia 87.4%

O=c1c(O)cccn1CCCNCCCN(CCCn1cccc(O)c1=O)CCCn1cccc(O)c1=O
inactive: HT29 colon 111% | SNB-75 CNS 104% | SNB-19 CNS 99.8% | U251 CNS 93.8% | SK-MEL-5 melanoma 105% | UACC-62 melanoma 100% | LOX IMVI melanoma 83.8% | SK-MEL-28 melanoma 116% | SK-MEL-2 melanoma 122% | EKVX NSCLC 93% | UO-31 renal 104% | TK-10 renal 108% | ACHN renal 101% | CAKI-1 renal 103% | A498 renal 129% | CCRF-CEM leukemia 147% | MOLT-4 leukemia 160%

Cc1cc(C)n(C(=O)c2nn(-c3ccc(Cl)cc3)cc2O)n1
inactive: HT29 colon 97.7% | SNB-75 CNS 29.8% | SNB-19 CNS 26.3% | U251 CNS 19.4% | SK-MEL-5 melanoma 79.3% | UACC-62 melanoma 52.9% | LOX IMVI melanoma 41.4% | SK-MEL-28 melanoma 71.7% | SK-MEL-2 melanoma 88.3% | EKVX NSCLC 66.8% | UO-31 renal 13.7% | TK-10 renal 35.7% | ACHN renal 33.4% | CAKI-1 renal 77.6% | A498 renal 56.2% | CCRF-CEM leukemia 13%
active: MOLT-4 leukemia 9.99% | SR leukemia 3.49%

O=C(NCCc1ccccc1)C1CCC(=O)N1Cc1ccc(Br)cc1 (centres undefined)
inactive: HT29 colon 85.6% | SNB-75 CNS 100% | SNB-19 CNS 96.7% | U251 CNS 96.7% | SK-MEL-5 melanoma 101% | UACC-62 melanoma 95.4% | LOX IMVI melanoma 97.8% | SK-MEL-28 melanoma 99.7% | SK-MEL-2 melanoma 96.1% | EKVX NSCLC 103% | SN12C renal 104% | UO-31 renal 92.6% | TK-10 renal 99.7% | ACHN renal 107% | CAKI-1 renal 100% | A498 renal 88.3% | MOLT-4 leukemia 94% | SR leukemia 102%

Cc1cc2c(cc1[N+](=O)[O-])NC(CNC(C)C)CC2 (centres undefined)
inactive: HT29 colon 88.8% | SNB-75 CNS 67.7% | SNB-19 CNS 87% | U251 CNS 99.2% | SK-MEL-5 melanoma 96.8% | UACC-62 melanoma 98.7% | LOX IMVI melanoma 91.3% | SK-MEL-28 melanoma 114% | SK-MEL-2 melanoma 112% | EKVX NSCLC 95.2% | SN12C renal 105% | UO-31 renal 90.7% | TK-10 renal 97.1% | ACHN renal 99.7% | CAKI-1 renal 99.7% | CCRF-CEM leukemia 130% | MOLT-4 leukemia 69.6% | SR leukemia 119%
